From ChEMBL document CHEMBL3988442, “University of Dundee, Small-Polar-MMV Screening Library” (2021)
Hit rate of the full screen: of about 48,000 compounds, about 13,000 (27%) showed an effect of 50% or more. Some of the results follow.

tested on: Wolbachia pipientis; assay: Anti-Wolbachia Cell-Based Screen; assay type: functional; parameters: scale not given: in the data most compounds retested in dose-response had high values; conditions: 5 µM

| Structure (SMILES) | Percent Effect [%] |
| --- | --- |
| COCCCC1(CO)CCCN(Cc2cccc(C#N)c2)C1 (stereo unspecified) | 1.897 |
| Cc1cnn(CCNCc2cccnc2)c1 | -0.61 |
| O=C1OCCN1CCSc1nnnn1C1CCOCC1 | 4.471 |
| NC(=O)c1c(SCCN2CCCCC2)sc2c(O)cc(=O)[nH]c12 | 88.72 |
| CCC1c2ccccc2CCN1C(=O)c1ccc(OC)nn1 (stereo unspecified) | -4.117 |
| CCO[C@H]1CCN(S(=O)(=O)c2cn(C)cn2)[C@H]1Cc1ccccc1.O=C(O)C(F)(F)F | -2.456 |
| O=C(NC1CC1)c1cnc(-c2noc3cc(N4CCCCC4)ccc23)s1 | -8.879 |
| COCC(=O)N1CCCn2c(CN3CCCC3)nnc2C1 | 85.92 |
| CNc1cnc(CC2COCCN(Cc3cccc(C)n3)C2)cn1 (stereo unspecified) | 107 |
| CCc1cnc(CN(C(C)=O)C2CCN(CCN3CCCCC3)C2)o1 (stereo unspecified) | 112.7 |
| Cn1cnc(S(=O)(=O)N2CC3(CCN(CC4CC4)C3)C2)c1.O=C(O)C(F)(F)F.O=C(O)C(F)(F)F | 100.1 |
| Cn1cc(CC2CCN(C(=O)NCCCc3ccc(O)cc3)C2)cn1 (stereo unspecified) | 109.7 |
| CCC(=O)N1CCCC(c2nc(N(C)C)ncc2-c2ccc(F)cc2)C1 (stereo unspecified) | 103.1 |
| Cc1cc(C)c2c(c1)C(NC(=O)CSc1nnc[nH]1)CCO2 (stereo unspecified) | 8.701 |
| CS(=O)(=O)N1CCCC1c1ccnc2nccn12 (stereo unspecified) | 122.4 |
| CC(C)C(=O)NC1CCCN(C(=O)c2cc3ccccc3cc2O)C1 (stereo unspecified) | 101.9 |
| Cc1ccc(-c2cn3c(n2)CO[C@@H](CNCc2nccn2C)C3)cc1 | -11.82 |
| CC1CN(C(=O)c2cnn(-c3ccccn3)c2C(C)C)CC(C)(C)O1 (stereo unspecified) | 3.589 |
| COCCC1COC2(CCN(C(=O)C3CCCCC3)CC2)C1 (stereo unspecified) | -0.113 |
| CCN(Cc1ccncc1)C(=O)c1cn(CC2CCCNC2)nn1 (stereo unspecified) | -3.068 |
| OC[C@@H](O)CN(CCC(F)(F)F)c1ncc(Cl)cn1 | -0.8071 |
| Cc1ccc(F)cc1C(=O)OCC1CCCN1C(N)=O (stereo unspecified) | 7.06 |
| Cc1nc(CN2CCC3(CCN(C(=O)c4ccoc4C)CC3)C2)cs1.O=C(O)C(F)(F)F | 2.621 |
| CC(=O)N1CCCN(C(=O)Nc2ccccc2N2CCOC2=O)CC1 | -24.88 |

| Structure (SMILES) | Percent Effect [%] |
| --- | --- |
| CN(C)c1ccc(C(O)CNS(=O)(=O)C2CC2)cc1 (stereo unspecified) | -7.172 |
| O=C1CC(NS(=O)(=O)c2cccc(F)c2)CN1 (stereo unspecified) | 126.5 |
| CC(C)(O)CCc1cccc(C(=O)N2CCC[C@H]2C(N)=O)c1 | 102.3 |
| CCC(C)(C)N(C)CCOc1cccc(S(C)(=O)=O)c1 | 103.5 |
| O=C(NC[C@H]1OC[C@@H](NC(=O)C2CCCC2)[C@@H]1O)c1ccncc1 | 0 |
| N#CCCN1CCC(=Cc2ccccc2)CC1 | 4.186 |
| O=C(NC1CCCC1)NC1CCc2[nH]c(=O)ccc2C1 (stereo unspecified) | 2.289 |
| Cc1nc(N2CCOCC2)nc2c1CCN(C(=O)NC1CCCC1)CC2 | 25.82 |
| CCN1CCN(C(=O)c2[nH]c3ccccc3c2Cl)[C@H]2CS(=O)(=O)C[C@H]21 | 2.793 |
| O=C(NC[C@H]1CC[C@H](c2nnc(-c3cccnc3)o2)CC1)C1CC1 | 169.2 |
| CCc1nc(C2CCCN(C(=O)C3=NN(C(C)C)C(=O)CC3)C2)no1 (stereo unspecified) | 7.741 |
| CC(C)CN1CCC(NC(=O)c2ccc(F)cc2I)CC1 | 2.48 |
| Cc1ccc(CC(=O)N2CSCC2C(=O)N(C)Cc2ccco2)o1 (stereo unspecified) | 8.524 |
| COc1ccc(CNCc2ccnc(N3CCOCC3)c2)cc1OC | -3.598 |
| CCc1nc2n(n1)CC(Nc1cc(C)nc3ncnn13)CC2 (stereo unspecified) | -9.549 |
| CCc1nnc2ccc(NCC3(N4CCCCC4)CCOCC3)nn12 | -22.71 |
| O=C1CO[C@H]2CN(S(=O)(=O)c3ccccc3)C[C@H]2N1c1ccccc1 | -3.468 |
| CC(C)(C)c1cc(C(=O)N2CCC(c3cnccn3)CC2)[nH]n1 | 96.1 |
| COc1cccc(C2C3=C(COC3=O)Nc3[nH]nc(C)c32)c1OC (stereo unspecified) | 3.331 |
| COCCNc1ccc(CNC(=O)C2COc3ccccc32)cc1 (stereo unspecified) | -1.749 |
| Cc1cc(C)cc(C(=O)NCCCNc2ncccn2)c1 | -23.32 |
| Cc1nc(N2C[C@@H](CN3CCCCC3)[C@@H](CO)C2)c2sccc2n1 | 8.907 |
| Cn1ncc2c1CN(Cc1cccnc1)CC2COCC1CC1.O=C(O)C(F)(F)F.O=C(O)C(F)(F)F.O=C(O)C(F)(F)F (stereo unspecified) | 2.893 |
| CCCS(=O)(=O)N1CCN(c2cc(-n3cnc(C)c3C)ncn2)CC1 | -4.672 |

| Structure (SMILES) | Percent Effect [%] |
| --- | --- |
| CCCS(=O)(=O)N1CCN(C(=O)CO)CC1 | 9.785 |
| Cc1nc(O)cc([C@@H]2CN(S(=O)(=O)N(C)C)C[C@H]2c2ccccc2F)n1 | 136.9 |
| CC(C)n1cc(CN2CCCN(C(=O)c3ccoc3)CC2)cn1 | -9.039 |
| Cc1cc(C2CCCN(C(=O)COc3cccc(F)c3)C2)n[nH]1 (stereo unspecified) | -5.532 |
| CC1=N[C@@]2(CC[C@@H]3CN(S(=O)(=O)CC(C)C)C[C@@H]32)C(=O)N1C | 16.54 |
| O=C(NCc1ccco1)[C@@]12CCO[C@@H]1CCN(CCN1CCCC1)C2 | -0.5732 |
| CCSc1cc(C(=O)NC(C)c2cccc(N3CCOC3=O)c2)ccn1 (stereo unspecified) | -4.217 |
| CN1CCN(Cc2n[nH]c(=O)n2CC2CCCCC2)CC1 | 12.01 |
| CCN(CC)CCc1nc2c([nH]1)CC(c1ccc(Cl)cc1)CNC2=O (stereo unspecified) | -9.032 |
| COc1ccc(S(=O)(=O)NCC(N)c2ccccc2)c(C)c1.Cl (stereo unspecified) | -12.16 |
| COCCc1noc(CN2CCCC2Cn2cc(C)cn2)n1 (stereo unspecified) | 0.3604 |
| Cc1nc(N)ncc1C(=O)N1CCCC(CCc2ccc(F)cc2)C1 (stereo unspecified) | 102.6 |
| CC(C)(C)c1c[nH]c([C@@H]2COCCN2C2CCNCC2)n1 | -5.137 |
| Cc1ccc(C(=O)NC2CCCN(C)C2)c(=O)[nH]1 (stereo unspecified) | 91.25 |
| CCSCC(C)NCc1nncn1C1CCCCC1 (stereo unspecified) | -19.08 |
| CC1=Nc2c(c(O)nn2C(C)C)C(c2cnn(C)c2)S1 (stereo unspecified) | 103.6 |
| Cl.NC1CCN(C(=O)c2c(F)cccc2Br)CC1 | 2.266 |
| O=C(c1cc(Cl)c2c(c1)OCO2)N1CCN(c2nccs2)CC1 | -12.71 |
| OC1(CN2CCCC2)COCCN(c2nccs2)C1 (stereo unspecified) | -1.349 |
| CC(NC(=O)NCCCOC1CCCCC1)c1nncn1C (stereo unspecified) | 12.39 |
| CC(C)(C(=O)NCc1ccccc1F)n1cc(Br)cn1 | 10.35 |
| COc1ccc2c(c1)CN(c1nc(C)cc(C)n1)CC2 | -6.244 |
| COc1cccc(CN2CCCC3(CCN(C(=O)N4CCCC4)C3)C2)c1.O=C(O)C(F)(F)F (stereo unspecified) | 81.34 |
